In PubChem BioAssay (NCI):
Compounds without any hit were thinned out: in the full panel of roughly 79,000, 15% have a hit. Active and inactive are the calls of the source. Rule as the data show it: active = growth inhibition above about 70%; inactive = the rest.

test: NCI Yeast Anticancer Drug Screen. Data for the sgs1 mgt1 strain (AID 161);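 also: 0% = growth of cultures given vehicle only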; conditions: S. cerevisiae sgs1 mgt1 strain, at 50.0 µM, active compounds read high
In short: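 Inhibition of yeast growth, normalised to vehicle-treated controls, is reported for a strain bearing genetic alterations in DNA damage repair.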

SMILES	growth inhibition
Cc1ccc2c(c1)C1(OC(=O)c3ccccc31)c1ccc(F)cc1O2 (configuration not stated)	36.9% (inactive)
CCCCCCCSCC(O)COC(c1ccccc1)(c1ccccc1)c1ccccc1 (configuration not stated)	-29.6% (inactive)
COc1c(C)cc2c(C(C)C)c(O)c(O)c(C=O)c2c1O	80.5% (active)
O=C1CSC(=S)N1c1ccco1	17.9% (inactive)
Nc1nc(Cl)cc(Nc2cc(Cl)cc(Cl)c2)n1	79.7% (active)
CC(C)C(=NNC(N)=O)C(C)C	-1.35% (inactive)
NC(Cc1cccs1)C(=O)O (configuration not stated)	-27.6% (inactive)
Cc1cc(N(CCC#N)CCC#N)ccc1/C(N=Nc1ccc([N+](=O)[O-])cc1)=N\NC(=O)c1cc(Cl)ccc1O	-5% (inactive)
Cc1ccc(C)c(NC(=O)C(=O)CC(=O)c2cccc3ccccc23)c1	2.05% (inactive)
CCc1nc(N)nc(N)c1-c1ccc(N(CC)Cc2ccccc2)c([N+](=O)[O-])c1	-6.05% (inactive)
Cc1nc2ccc(N)cc2[nH]c1=O	12.8% (inactive)
CCOC(=O)CNC(=O)C(Cc1ccccc1)NC(=O)CNC(=O)OCc1ccccc1 (configuration not stated)	15.5% (inactive)
Oc1c(Cl)cc(N=Cc2ccc(N(CCCCl)CCCCl)cc2)cc1Cl	94.8% (active)
O=C1OC(=O)C2C3C=CC(C4C=C(C5CC5)C43)C12 (configuration not stated)	-4.1% (inactive)
Cc1ccc(N=C(N)NC#N)cc1	-27.1% (inactive)
COCCCN1C(=O)C2c3[nH]c4ccccc4c3C3CCC(C(C)(C)C)CC3C2C1=O (configuration not stated)	21.9% (inactive)
CC(=O)N1CN=C2Sc3ccccc3N2C1	8.45% (inactive)
